# Source: PubChem BioAssay (Tox21)
# Unmarked numbers belong to inactive results. Active and inactive are the calls of the source. The call rests on the fitted dose curve; in most records, active means well fitted curve in the direction sought with a large enough effect in the repeat runs; inconclusive means weak or mixed curves; inactive means flat fitted curve, though single readings scatter.
# Assay: qHTS assay to test for compound auto fluorescence at 460 nm (blue) in HEK293 cell free culture (AID 720681)
# Settings: cell-free medium, autofluorescence 405/460 nm (blue); series mostly up to 91.3 µM
# Text: U.S. Tox21 Program National Center for Advancing Translational Sciences [NCATS] NIH Chemical Genomics Center [NCGC] U.S. Environmental Protection Agency [EPA] National Institutes of Environmental Health Sciences [NIEHS] National Toxicology Program [NTP] U.S. Food and Drug Administration [FDA] Tox21 Assay Overview: Compound auto fluorescence often interferes with screening of the compound library against various biological targets and signaling pathways. Some of these compounds may have fluorophoric properties. Such properties may interfere with the assay outputs resulting in false positives and/or negatives. To decrease such complications and ensure the compound activities are relevant in terms of biological response, the Tox21 10K compound library was screened for auto fluorescence. From the fluorophores used as reporter signals in our screening assays, the auto fluorescence equivalencies of compounds against three fluorophores have been evaluated: Triamterene, Fluorescein and Rose Bengal sodium for blue, green and red fluorescence, respectively. The fluorescence intensities were measured using Excitation/Emission wavelengths at 405/460nm, 485/535nm and 540/590nm for blue, green and red labels, respectively. This assay includes the blue fluorescence data.
# Tox21 Assay Protocol Summary: 5 uL of culture medium (DMEM containing 10% FBS) per well was dispensed into black wall/clear bottom 1536-well plates using a Multidrop Combi Dispenser (ThermoFisher Scientific, Waltham, MA). After 23 nL compound or DMSO vehicle was transferred into assay plate by a pintool work station (Kalypsys, San Diego, CA), fluorescence intensities in the assay plates were measured by an Envision (PerkinElmer, Shelton, CT) plate reader using three labels for measuring blue, green and red fluorescence at […] 460, 535 and 590nm respectively.
# On the % scale 0 is the no-effect control and ±100 the full control effect.
Structure (SMILES),outcome,"fluorescence, % of fluorescent control"
CC(Oc1cccc(Cl)c1)C(=O)O (stereo not given),inactive,
CC(C)c1ccc(OP(=O)(Oc2ccc(C(C)C)cc2)Oc2ccc(C(C)C)cc2)cc1,inactive,
N#CC1(N=NC2(C#N)CCCCC2)CCCCC1,inactive,
CCOc1cccc(C2(N3CCN(c4ccccc4)CC3)CCC(C)CC2)c1 (stereo not given),inactive,
CN(C)C(=O)Nc1cccc(OC(=O)NC(C)(C)C)c1,inactive,
CCOP(=O)(SC(C)CC)N1CCSC1=O (stereo not given),inactive,
C=CCOC(=O)C(C)(C)OC(=O)c1cc(-n2c(=O)cc(C(F)(F)F)n(C)c2=O)ccc1Cl,inactive,
O=C(NCNC(=O)NC1C(=O)NC(=O)N1CO)NC1C(=O)NC(=O)N1CO (stereo not given),inactive,
CCOC(=O)C1OC1(C)c1ccccc1 (stereo not given),inactive,
CCC[N+](CCC)(CCC)CCC,inactive,
COc1ccc(C(O)(c2cncnc2)C2CC2)cc1 (stereo not given),inactive,
CC(=O)OC(c1ccccc1)C(Cl)(Cl)Cl (stereo not given),inactive,
C=CC(=O)NC(C)(C)CC(C)=O,inactive,
CCCCCCCCCCCCCCCl,inactive,
O=[N+]([O-])O[C@H]1CO[C@H]2[C@@H]1OC[C@H]2O[N+](=O)[O-],inactive,
C[C@]12CC[C@H]3[C@@H](CCC4=CC(=O)CC[C@@H]43)[C@@H]1CC[C@@H]2OC(=O)CCc1ccccc1,inactive,
CCN(C(C)=O)c1cccc(-c2ccnc3c(C#N)cnn23)c1,inactive,
C=CCN1C[C@H](C)N([C@H](c2ccc(C(=O)N(CC)CC)cc2)c2cccc(OC)c2)C[C@H]1C,inactive,
C=CCOCC1CO1 (stereo not given),inactive,
NNCCO,inactive,

Structure (SMILES),outcome,"fluorescence, % of fluorescent control"
C[C@H]1O[C@H](OC2[C@@H](O)[C@@H](O)C(O)[C@H](O)[C@H]2O)[C@@H](N)C[C@@H]1N=C(N)C(=O)O (stereo not given in full),inactive,
COc1ccccc1N1CCNCC1,inactive,
C[CH2][Hg][S]c1ccccc1C(=O)O,inactive,
CCC(C)(C)O,inactive,
CCC(C)(C)c1ccc(O)c(C(C)(C)CC)c1,inactive,
C=CC(=O)OCC,inactive,
CC[N+]1(C)CCCC(OC(=O)C(O)(c2ccccc2)c2ccccc2)C1 (stereo not given),inactive,
O=C(Cc1ccccc1)c1ccccc1,inactive,
O=C(Cl)OCCOCCOC(=O)Cl,inactive,
C[N+]1(CCC(C(N)=O)(c2ccccc2)c2ccccc2)CCCCC1,inactive,
CCCCCCCCCCCCN=C(N)N,,-0.0835% [at 3.72 µM]
CCOP(=S)(S)OCC,inactive,
NC(=S)c1c(Cl)cccc1Cl,inactive,
CCCC[P+](CC)(CCCC)CCCC (tested in a mixture with another compound),inactive,
CC(C)OC(=O)Cc1ccccc1,inactive,
CCC1(C2=NCCN2)Cc2ccccc2O1 (stereo not given),inactive,
C#C[C@]1(O)CC[C@H]2[C@@H]3CCC4=CC(=O)CCC4=C3C=C[C@@]21CC,inactive,
CC(C)(C)NCC(O)c1cc(Cl)c(N)c(C(F)(F)F)c1 (stereo not given),inactive,
O=C(CCl)CCl,inactive,
CN1CC[C@]23c4c5ccc(O)c4O[C@H]2[C@@H](O)CC[C@H]3[C@H]1C5,inactive,
